SKKanGAS inh – inhibitors of SKKanGAS S. pyogenes growth in kanamycin (SK-promoter or general growth effect). BacTiter-Glo, 6 h. inhibition, % at 7.5 µM. actives 1.3% (n = 300,000). AID 1662;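 active = mean replicate score, as percent of positive control median, at least 50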;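 note: strain carries kanamycin resistance gene driven by streptokinase promoter and grows in 40 µg/ml kanamycin; loss of luminescence reflects streptokinase promoter inhibition or plain growth inhibition; 0% = median of DMSO wells and 100% = positive control at its reference dose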
tim23-1 inh – inhibits growth of tim23-1 mutant yeast. AID 463212. S. cerevisiae tim23-1 growth, BacTiter-Glo luminescence, 24 h. actives 1.3% (n = 330,000). inhibition, % at 20 µM;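 active = growth inhibition of the mutant yeast at or above 50%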;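 note: temperature-sensitive mutant grown at 25 °C; plate controls were DMSO-treated mutant yeast for no effect and medium wells lacking yeast for full effect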
TIM10 inh – TIM10 yeast growth inhibition. S. cerevisiae TIM10 strain growth, BacTiter-Glo luminescence, 24 h. inhibition, % at 10 µM. actives 1.4% (n = 330,000). AID 463195;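 active = inhibition of 40% or more at the single tested concentration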;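 note: wild-type TIM10 isogenic control strain grown at permissive 25 °C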
ATG4B inh – blocks human ATG4B protease cleavage of LC3 substrate; Q9Y4P1; ATG4B cleavage of LC3-PLA2, NBD-HPC fluorescence, 1 h; inhibition, % at 8.33 µM; actives 0.51% (n = 340,000); AID 504462; in the data active = inhibition above about 40%
Target sequence (Q9Y4P1 whole entry, looked up): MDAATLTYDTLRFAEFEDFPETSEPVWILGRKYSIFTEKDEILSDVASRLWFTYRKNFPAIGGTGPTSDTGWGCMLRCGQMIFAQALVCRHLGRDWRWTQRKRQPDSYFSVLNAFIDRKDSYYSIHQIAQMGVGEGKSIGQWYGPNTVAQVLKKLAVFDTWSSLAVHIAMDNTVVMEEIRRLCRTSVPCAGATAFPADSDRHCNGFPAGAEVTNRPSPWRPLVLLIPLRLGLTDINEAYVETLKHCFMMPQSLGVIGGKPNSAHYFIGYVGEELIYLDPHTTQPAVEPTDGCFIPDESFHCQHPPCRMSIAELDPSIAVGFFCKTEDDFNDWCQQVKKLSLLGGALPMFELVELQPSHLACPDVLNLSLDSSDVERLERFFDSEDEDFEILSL
PfHsp90 set2 – reduces growth (ATP signal) of yeast expressing P. falciparum Hsp90; S. cerevisiae expressing PfHsp90, BacTiter-Glo ATP, 48 h; yeast lacking PDR1 and PDR3 efflux regulators; inhibition, % at 9.4 µM; actives 0.32% (n = 310,000); AID 504621;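 active = every replicate shows inhibition above about 80%, whatever the replicate mean, limit read from the data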;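 note: 0% = DMSO neutral controls and 100% = 20 µM radicicol positive controls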
tim10-1 inh – tim10-1 yeast growth inhibition; S. cerevisiae tim10-1 ts strain growth, BacTiter-Glo, 24 h; inhibition, % at 20 µM; actives 2.2% (n = 330,000);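 active = inhibition of at least 40%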;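 note: mutant grown at 25 °C; 0% = DMSO wells with yeast and 100% = wells holding no yeast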
tim10 confirm – confirmation of TIM10 yeast growth inhibitors. shares compounds with TIM10 inh. S. cerevisiae tim10 strain growth, BacTiter-Glo luminescence, 24 h. inhibition, % at 10 µM. actives 63% (n = 4,600);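 active = inhibition of yeast growth at or above a set limit in either of two replicates at 10 µM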;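 note: this counterscreen used the strain with wild-type TIM10; 0% = yeast with DMSO and 100% = medium wells lacking yeast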
tim23-1 conf – tim23-1 yeast growth inhibition, confirmed | shares compounds with tim23-1 inh | S. cerevisiae tim23-1 growth, BacTiter-Glo luminescence, 24 h | inhibition, % at 20 µM | actives 83% (n = 4,400) | AID 463218;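 active = inhibition above about 39% in either of two replicate wells at 20 µM, limit read from the data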;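 note: temperature-sensitive tim23-1 mutant grown at 25 °C; 0% = DMSO wells with yeast and 100% = medium wells without yeast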
ATG4B conf – confirmation of human ATG4B inhibitors; shares compounds with ATG4B inh; ATG4B protease fluorescent substrate cleavage assay; inhibition, % at 8.33 µM; actives 92% (n = 320); AID 504757; in the data active = inhibition above about 39%
PLA2 counter – counter-screen for ATG4B inhibitors: human phospholipase A2; shares compounds with ATG4B inh; purified PLA2, NBD-C6-HPC fluorescence, 45 min; inhibition, % at 8.33 µM; actives 66% (n = 1,600); AID 588402; in the data active = inhibition above about 50%
Target sequence (P04054 whole entry, looked up): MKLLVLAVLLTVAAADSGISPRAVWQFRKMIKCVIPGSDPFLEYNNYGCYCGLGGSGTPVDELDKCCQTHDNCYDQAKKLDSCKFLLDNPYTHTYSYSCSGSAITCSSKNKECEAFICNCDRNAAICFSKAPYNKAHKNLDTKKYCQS
* marks the source's active call; other numbers are inactive results. Compounds with a hit are over-represented: about 4.7% of the library has one in this group of screens.

How did Cc1c(N2C(=O)/C(=C/c3cccc4ccccc34)SC2=S)c(=O)n(-c2ccccc2)n1C do in these assays?
SKKanGAS inh: 10; tim23-1 inh: 19; TIM10 inh: 22; ATG4B inh: 11; PfHsp90 set2: 18; tim10-1 inh: 11

What do the screens show for `CCC(CC)C(=O)NCc1ccc2c(c1)cc(C)n2C`?
SKKanGAS inh: -2; tim23-1 inh: 8; TIM10 inh: 15; ATG4B inh: -4; tim10-1 inh: 12

Results for Cc1c(C(=O)Nc2nc3ccccc3[nH]2)oc2ccccc12 ?
SKKanGAS inh: 21; tim23-1 inh: 59*; TIM10 inh: 62*; ATG4B inh: 2; PfHsp90 set2: 24; tim10-1 inh: 32; tim10 confirm: 30; tim23-1 conf: 74*

How did COC(=O)c1ccc(/C=C(\C#N)c2nc3ccccc3s2)cc1 do in these assays?
SKKanGAS inh: 1; tim23-1 inh: 5; TIM10 inh: 26; ATG4B inh: 0; PfHsp90 set2: -7; tim10-1 inh: 2

How did Oc1nc(Nc2cccc(Cl)c2)sc1/C=C1\C=Nc2ccccc21 do in these assays?
SKKanGAS inh: 113*; tim23-1 inh: 35; TIM10 inh: 44*; ATG4B inh: 73*; PfHsp90 set2: -25; tim10-1 inh: 18; tim10 confirm: -16; PLA2 counter: 83*

What do the screens show for `Cc1ccc(C(=O)O/N=C2/CC3CCC2(C)[C@@]3(C)CBr)cc1` (stereo partly specified)?
SKKanGAS inh: -9; tim23-1 inh: 44; TIM10 inh: 8; ATG4B inh: -1; PfHsp90 set2: -4; tim10-1 inh: 37

How did COc1ccc(Nc2nc(C(=O)N3CCc4ccccc4C3)cs2)cc1 do in these assays?
SKKanGAS inh: 6; tim23-1 inh: 42; TIM10 inh: 10; ATG4B inh: 22; PfHsp90 set2: -25; tim10-1 inh: -9

How did CCCNC(=O)c1cccc(Cn2nc(C)c(Br)c2C)c1 do in these assays?
SKKanGAS inh: 8; tim23-1 inh: -5; TIM10 inh: 8; ATG4B inh: 6; PfHsp90 set2: 17; tim10-1 inh: 17

Results for Cn1c(/C(C#N)=C/c2ccncc2)nc2ccccc21 ?
tim23-1 inh: 68*; TIM10 inh: 46*; ATG4B inh: 0; PfHsp90 set2: -25; tim10-1 inh: 35; tim10 confirm: 19; tim23-1 conf: 63*

What do the screens show for `COc1cc(OC)cc(-c2nc3ccccc3c(=O)n2OC(=O)c2ccc(C)c(C)c2)c1`?
SKKanGAS inh: 14; tim23-1 inh: 49; TIM10 inh: 50*; ATG4B inh: 56*; PfHsp90 set2: 10; tim10-1 inh: 37; tim10 confirm: 25; ATG4B conf: 51*; PLA2 counter: 23

How did CN1/C(=C\C(=S)NC(=O)c2ccccc2Cl)C(C)(C)c2ccccc21 do in these assays?
SKKanGAS inh: 5; tim23-1 inh: 50; TIM10 inh: 40*; ATG4B inh: 49*; PfHsp90 set2: 0; tim10-1 inh: 36; tim10 confirm: 15; PLA2 counter: 40

Results for CC1/C(=N/O)CC(c2ccccc2)N(C)C1c1ccccc1 (stereo unspecified) ?
SKKanGAS inh: -2; tim23-1 inh: 20; TIM10 inh: 52*; ATG4B inh: 57*; PfHsp90 set2: 43; tim10-1 inh: 27; tim10 confirm: 55*; PLA2 counter: 48

What do the screens show for `COc1ccccc1C(=O)NC(=S)/C=C1/N(C)c2ccccc2C1(C)C`?
SKKanGAS inh: 9; tim23-1 inh: 51*; TIM10 inh: 44*; ATG4B inh: 15; PfHsp90 set2: -3; tim10-1 inh: 36; tim10 confirm: -3; tim23-1 conf: 42*

How did CC(C)C12CN3CC(C(C)C)(CN(C1)C31C(=O)Nc3ccccc31)C2=O (stereo unspecified) do in these assays?
SKKanGAS inh: 1; tim23-1 inh: 16; TIM10 inh: 13; ATG4B inh: -1; PfHsp90 set2: -16; tim10-1 inh: 16

What do the screens show for `Fc1ccc(Nc2nc(N/N=C/c3ccco3)nc(N3CCCCC3)n2)cc1`?
SKKanGAS inh: 68*; tim23-1 inh: 41; TIM10 inh: 40*; ATG4B inh: 64*; PfHsp90 set2: -6; tim10-1 inh: 13; tim10 confirm: 22; PLA2 counter: 78*

How did Cc1nn(-c2ccccc2)c(N)c1N=Nc1ccc(Cl)cc1 do in these assays?
SKKanGAS inh: -15; tim23-1 inh: 12; TIM10 inh: 44*; ATG4B inh: 81*; PfHsp90 set2: 24; tim10-1 inh: 34; tim10 confirm: 32*; PLA2 counter: 89*

What do the screens show for `COc1cc(/C=C2\C(=O)N(c3ccc(NC(C)=O)cc3)N=C2c2ccccc2)ccc1O`?
tim23-1 inh: 26; TIM10 inh: 14; ATG4B inh: -5; PfHsp90 set2: -36; tim10-1 inh: 15

Results for Cc1c(C(=O)Oc2cccc3cccnc23)oc2ccccc12 ?
SKKanGAS inh: 3; tim23-1 inh: 65*; TIM10 inh: 53*; ATG4B inh: 1; PfHsp90 set2: -1; tim10-1 inh: 36; tim10 confirm: 40*; tim23-1 conf: 58*

Results for COc1ccc(N2CCN(C(=O)c3ccc(C)cc3)CC2)c([N+](=O)[O-])c1 ?
SKKanGAS inh: -1; tim23-1 inh: 29; TIM10 inh: 14; ATG4B inh: 9; PfHsp90 set2: -10; tim10-1 inh: 6

How did CCCOc1ccc(C2=NNC(c3cccs3)=Nc3ccc(OC)cc32)cc1 do in these assays?
SKKanGAS inh: 12; tim23-1 inh: 40; TIM10 inh: 52*; ATG4B inh: 49*; PfHsp90 set2: -8; tim10-1 inh: 22; tim10 confirm: 39*; PLA2 counter: 77*

What do the screens show for `O=[N+]([O-])c1ccc(NC(=S)NCc2ccc(F)cc2)cc1`?
SKKanGAS inh: 41; tim23-1 inh: 41; TIM10 inh: 42*; ATG4B inh: 57*; PfHsp90 set2: -2; tim10-1 inh: 36; tim10 confirm: 42*; PLA2 counter: 68*

How did COc1ccccc1N(C)S(=O)(=O)c1ccc(C(=O)NCC2CCCCC2)cc1 do in these assays?
tim23-1 inh: 30; TIM10 inh: 21; ATG4B inh: -4; PfHsp90 set2: 3; tim10-1 inh: 18

Results for Cc1csc(NC(=O)c2ccc(Cl)cc2[N+](=O)[O-])n1 ?
SKKanGAS inh: 1; tim23-1 inh: -2; TIM10 inh: 20; ATG4B inh: -7; PfHsp90 set2: 3; tim10-1 inh: 10
